RAD54 inh: blocks human RAD54 Holliday junction branch migration | Q92698 | FAM/BHQ fluorescence | inhibition, % at 10.4 µM | hit rate 0.14% among 360,000;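 active means mean normalized replicate activity at least 40 and at least half of replicates scoring 40 or more; inconclusive means only one of the two criteria met; inactive means mean below 40 and under half of replicates reaching 40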;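 further: 0% = median of neutral control wells and 100% = median of positive control wells; inhibitors cause a drop in the FAM fluorescence signal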
ABCB6 inh 2: human ABCB6 transporter inhibition. Q9NP58. K562-ABCB6 porphyrin accumulation, flow cytometry, 1 h; hits give low values. fluorescence ratio to DMSO, % at 10 µM. hit rate 0.19% among 360,000;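 active means fluorescence ratio to DMSO below 75%, the collection mean minus 3 SD; inconclusive means too few cells collected in the well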;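 further: signal is porphyrin accumulated inside mitochondria; 100% equals median channel fluorescence of DMSO control wells; lower ratio means ABCB6 inhibition with less porphyrin fluorescence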
N-glyco inh: N-linked glycosylation inhibition | reporter increase, % at 12.5 µM | D54 ERlucT glycosylation luciferase reporter, 24 h; percent of 100 nM tunicamycin response | AID 588692 | hit rate 0.23% among 360,000;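 active means mean luciferase reporter signal, scaled so untreated is 0 and the glycosylation-blocking control 100, at or above a set limit in every replicate; inconclusive means mean reaches the limit but not every replicate does; inactive means mean below the limit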;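 further: luciferase carries N-glycosylation sites so blocking glycosylation raises the light; 0% = median of neutral control wells and 100% = median of 100 nM tunicamycin wells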
Myeloid diff 2: promotes myeloid progenitor differentiation | ER-HoxA9 myeloid progenitors, lysozyme-GFP differentiation, flow cytometry | calls only at 10 µM | hit rate 1% among 360,000 | AID 624256;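 active means normalized GFP-positive differentiation at or above the plate's own cutoff, the solvent-only control mean plus 3 SD; inconclusive means no clear call, values can overlap the other calls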;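 further: cells exposed to compound for four days before flow analysis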
Vif imaging: inhibitors of HIV Vif; HEK293T cells, Vif self-association by quenched fluorescence, imaging, 24 h; inhibition, % at 7.49 µM; hit rate 0.35% among 340,000; AID 602346; in the data active means inhibition above about 50%, passing the limit was not always enough; inconclusive means no clear call, values can overlap the other calls; inactive means below about 31%
ABCB6 inh CP1: blocks the human ABCB6 transporter; shares compounds with ABCB6 inh 2; ratio response (% of DMSO), % at 10 µM; K562-ABCB6 porphyrin accumulation, flow cytometry, 1 h; hits give low values; 700 tested, under 10 active;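 active means repeat-averaged ratio response below 75% of DMSO, the collection mean minus 3 SD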;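 further: median porphyrin fluorescence at 575 nm with 488 nm excitation from mitochondria; lower ratio means less porphyrin signal so ABCB6 inhibition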
K562 vector FC: effect in K562 cells lacking ABCB6, counter-screen; K562 empty-vector cells, flow cytometry fluorescence, 1 h; shares compounds with ABCB6 inh 2; percent response (fluorescence), % at 100 µM; 25 tested, under 10 active;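 active means compounds whose half-maximal effective concentration is below 100 µM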
Active calls of the source: *; i = inactive; ? = inconclusive; . = no result shown. Shown are actives, neighbours in structure and some others; about 1.6% of the full set was active somewhere.

SMILES	RAD54 inh	ABCB6 inh 2	N-glyco inh	Myeloid diff 2	Vif imaging	ABCB6 inh CP1	others
COc1ccc2nc(SCC(N)=O)cc(C)c2c1	12	110	1	i	1	.
COc1ccccc1C#Cc1ccc([C@H]2[C@@H](C#N)N(C(=O)C3CC3)[C@H]2CO)cc1	-11	.	.	.	.	.
O=[N+]([O-])/C(C(Cl)=C(Cl)Cl)=C1\Nc2ccccc2O1	.	99	1	i	-3	.
CC(=O)Nc1ccc(NC(=O)c2nc(S(=O)(=O)Cc3cccc(C)c3)ncc2Cl)cc1	0	67*	2	?	0	.	K562 vector FC=224
C[C@H](CO)N1C[C@H](C)[C@@H](CN(C)Cc2ccccc2F)Oc2ncc(C3=CCCC3)cc2C1=O	5	.	.	.	.	.
CC(C)c1ccc(CC(=O)N2CCC2(C)C(=O)NS(=O)(=O)c2ccc(F)cc2F)cc1 (stereo unspecified)	-9	99	0	i	.	97
CCOc1cccc(-c2nnc(SCC(=O)Nc3cccc(OC)c3)n2N)c1	2	100	1	i	-3	.
Cc1ccc(F)c(S(=O)(=O)NC(=O)C2(C)CCN2C(=O)Cc2cc(F)ccc2F)c1 (stereo unspecified)	16	102	2	i	4	98
O=C(N[C@@H]1CC[C@H](CC(=O)N2CCOCC2)O[C@H]1CO)c1ccccn1	-4	.	.	.	.	.
COC(=O)C(NC(=O)CCc1nnc2ccc(N3CCCCC3)nn12)C(C)C (stereo unspecified)	2	100	4	i	-9	100
CCc1sc(NC(=O)CCC(=O)O)nc1-c1cc2ccccc2oc1=O	.	99	2	i	1	.
COCC(=O)N1C[C@@H]2[C@H](c3ccccc31)[C@@H](CO)N2C(=O)c1ccccc1F	-3	.	.	.	.	.
Cc1cc(-c2ccccc2)nc2cc(C(=O)NCCCn3ccnc3)nn12	-5	95	3	i	12	.
Cn1nc2c(c1C(=O)N1CCCC(C(=O)c3cc(F)ccc3F)C1)CCCC2 (stereo unspecified)	.	102	-1	i	-1	.
Clc1ccc2nc(-c3ccccc3)c(CN3CCOCC3)n2c1	3	98	-1	i	-4	.
CCOc1ccc(NC(=O)c2sc3nc4n(c(=O)c3c2C)CCC4)cc1	-19	94	0	i	-3	102
CCOC(=O)CSc1nnc(NC(=O)c2cc([N+](=O)[O-])cc([N+](=O)[O-])c2)s1	.	74*	2	i	3	97
COc1cccc(-c2cc(NC=O)c3ncc(-c4cccc(C(=O)N(C)C)c4)n3c2)c1	7	96	5	i	-22	.
COc1ccc(OC)c(C(C)NC(=O)Nc2ccccc2)c1 (stereo unspecified)	4	72*	-3	i	-5	101
CCCN=Cc1sc2ccc(OCC)cc2c1O	3	74*	0	i	-1	104
COc1ccc(CNC(=O)CN(Cc2ccccc2)S(=O)(=O)c2ccc(Cl)cc2)cc1	0	88	-1	i	-3	.
O=C(CCN1C(=O)C2C3CC(C(Br)C3Br)C2C1=O)OCC(=O)c1ccccc1 (stereo unspecified)	.	71*	0	i	5	99
Cc1ccccc1S(=O)(=O)NC(=O)C1(C)CCN1C(=O)CCc1ccc(Cl)cc1Cl (stereo unspecified)	8	97	1	i	1	97
Cc1ccc(S(=O)(=O)C2(C(=O)N3CCN(c4ccccc4F)CC3)CC2)cc1	-15	72*	-1	i	2	101
CN(C(=O)c1cccc(NC(=O)Cc2ccc(NC(=O)C3CCN(C(=O)C4CCCC4)CC3)cc2)c1)C1CCCCC1	2	99	-5	i	-7	.
SMILES	RAD54 inh	ABCB6 inh 2	N-glyco inh	Myeloid diff 2	Vif imaging	ABCB6 inh CP1	others
C[C@@H]1CN([C@@H](C)CO)S(=O)(=O)c2ccc(C#C[C@@H](C)O)cc2O[C@@H]1CN(C)Cc1ccc(-c2ccccc2)cc1	0	.	.	.	.	.
CCCCCNC(=O)C(c1ccc(OC)cc1)n1c(=O)c(-c2ccco2)nc2ccccc21 (stereo unspecified)	.	.	.	i	.	.
Cc1ccccc1N(Cc1ccccc1F)S(C)(=O)=O	16	63*	1	i	0	99
C[C@H]1CN([C@@H](C)CO)C(=O)Cc2cc(NC(=O)c3ccncc3)ccc2O[C@H]1CN(C)Cc1ccc(-c2ccccc2)cc1	6	.	.	.	.	.
O=C(c1ccc(COc2ccc3ccccc3c2)o1)N1N=C(C(F)F)CC1(O)C(F)F (stereo unspecified)	6	103	-4	i	-10	101
Cc1noc(C)c1NC(=O)Nc1cccc2c1O[C@H](CN(C)S(=O)(=O)c1ccc(Cl)cc1)[C@H](C)CN([C@H](C)CO)C2=O	8	.	.	.	.	.
N#Cc1c2n(c3c(=O)n(Cc4ccccc4)cnc13)CCCC2	14	55*	0	i	5	100
COc1ccc(S(=O)(=O)Nc2ccc3c(c2)CC(=O)N([C@H](C)CO)C[C@H](C)[C@@H](CN(C)C(=O)Nc2ccccc2)O3)cc1	-1	.	.	.	.	.
C[C@@H]1CCCCO[C@@H](CN(C)S(=O)(=O)c2cccs2)[C@H](C)CN([C@H](C)CO)C(=O)c2cc(NS(=O)(=O)c3ccccc3)ccc2O1	-9	.	.	.	.	.
CCc1cccc(NC(=O)c2sc3nc4n(c(=O)c3c2C)CCC4)c1	0	94	1	i	0	94
O=C(Oc1ccc(N(Cc2cccs2)C2=NS(=O)(=O)c3ccccc32)cc1)c1ccccc1	-2	66*	1	i	-2	100
CC1CCCCC1NC(=O)c1cc2c(s1)CS(=O)(=O)C2 (stereo unspecified)	9	71*	1	i	10	98
O=C(c1ccc2c(c1)OCO2)N1C[C@H]2[C@@H](c3ccccc31)[C@@H](CO)N2CC1CCCC1	-9	.	.	.	.	.
Cc1ccc2c(CN3CCC(C)CC3)cc(=O)oc2c1C	-18	105	-3	i	-4	.
CCCNC(=O)N1C[C@H](O)COC[C@H]2O[C@H](CC(=O)NCc3ccc(Cl)c(Cl)c3)CC[C@@H]21	3	.	.	.	.	.
CC1CCN(c2ccc3nnc(CCC(=O)NC(C)C)n3n2)CC1	0	97	0	i	-4	91

Source: PubChem
